Measured values published in PubChem BioAssay AID1159580 (chemical genetic matrix, 2015).
Out of some 5,500 compounds screened, about 2,000 (36%) were called active. About 18% were inconclusive and are not listed. Rule as the data show it: active = normalized growth mostly below about 0.91 (no sharp cut-off); inconclusive = no clear call, values can overlap the other calls; inactive = mostly above about 0.92. The list shows a part of the results.

Experiment: chemical genetic growth profiling, strain panel (AID 1159580);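 also: tested at 20 µM; growth read once vehicle control cultures reached saturation at 30 °C; 1 = growth at the plate median or of vehicle wells; lower values mean less growth of the strain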
Details: growth OD

Measured: normalized growth

C[C@H](N)[C@H](O)c1ccc(O)c(O)c1
inactive: S. cerevisiae deletion strains, locus YJR066W, strain TOR1, stronger effect = lower value 0.948 | S. cerevisiae deletion strains, locus YJR075W, strain HOC1, stronger effect = lower value 0.993 | S. cerevisiae deletion strains, locus YKL009W, strain mrt4, stronger effect = lower value 0.994 | S. cerevisiae deletion strains, locus YKL068W, stronger effect = lower value 0.986 | S. cerevisiae deletion strains, locus YKL085W, strain MDH1 (second series), stronger effect = lower value 0.983 | S. cerevisiae deletion strains, locus YKL085W, strain MDH1, stronger effect = lower value 0.983 | S. cerevisiae deletion strains, locus YKL160W, strain elf1, stronger effect = lower value 0.981 | S. cerevisiae deletion strains, locus YKR001C, strain vps1, stronger effect = lower value 0.978 | S. cerevisiae deletion strains, locus YKR026C, strain gcn3, stronger effect = lower value 1 | S. cerevisiae deletion strains, locus YKR091W, strain srl3, stronger effect = lower value 0.998 | S. cerevisiae deletion strains, locus YLL001W, strain dnm1, stronger effect = lower value 0.954 | S. cerevisiae deletion strains, locus YLL026W, stronger effect = lower value 1.01 | S. cerevisiae deletion strains, locus YLL041C, strain sdh2, stronger effect = lower value 1.01 | S. cerevisiae deletion strains, locus YLR027C, strain aat2, stronger effect = lower value 1.01 | S. cerevisiae deletion strains, locus YLR039C, strain RIC1, stronger effect = lower value 0.959 | S. cerevisiae deletion strains, locus YLR058C, strain SHM2, stronger effect = lower value 0.993 | S. cerevisiae deletion strains, locus YLR102C, strain apc9, stronger effect = lower value 0.988 | S. cerevisiae deletion strains, locus YLR113W, strain HOG1, stronger effect = lower value 0.967 | S. cerevisiae deletion strains, locus YLR221C, strain rsa3, stronger effect = lower value 0.979 | S. cerevisiae deletion strains, locus YLR258W, strain gsy2, stronger effect = lower value 0.996 | S. cerevisiae deletion strains, locus YLR262C, strain YPT6 (second series), stronger effect = lower value 0.974 | S. cerevisiae deletion strains, locus YLR262C, strain YPT6, stronger effect = lower value 1.04 | S. cerevisiae deletion strains, locus YLR268W, strain sec22, stronger effect = lower value 0.969 | S. cerevisiae deletion strains, locus YLR320W, strain mms22, stronger effect = lower value 1.01 | S. cerevisiae deletion strains, locus YLR330W, strain CHS5, stronger effect = lower value 0.995 | S. cerevisiae deletion strains, locus YLR342W, strain FKS1 (second series), stronger effect = lower value 0.968 | S. cerevisiae deletion strains, locus YLR342W, strain FKS1, stronger effect = lower value 1.01 | S. cerevisiae deletion strains, locus YLR357W, strain rsc2, stronger effect = lower value 0.983 | S. cerevisiae deletion strains, locus YLR370C, strain arc18, stronger effect = lower value 1 | S. cerevisiae deletion strains, locus YLR371W, strain rom2, stronger effect = lower value 0.963 | S. cerevisiae deletion strains, locus YLR384C, strain iki3, stronger effect = lower value 0.998 | S. cerevisiae deletion strains, locus YLR418C, strain cdc73, stronger effect = lower value 0.948 | S. cerevisiae deletion strains, locus YML016C, strain PPZ1, stronger effect = lower value 0.994 | S. cerevisiae deletion strains, locus YML032C, strain rad52, stronger effect = lower value 0.988 | S. cerevisiae deletion strains, locus YML120C, strain ndi1, stronger effect = lower value 0.985 | S. cerevisiae deletion strains, locus YML124C, strain tub3, stronger effect = lower value 0.994 | S. cerevisiae deletion strains, locus YMR058W, strain fet3, stronger effect = lower value 1 | S. cerevisiae deletion strains, locus YMR078C, strain ctf18, stronger effect = lower value 0.973 | S. cerevisiae deletion strains, locus YMR125W, strain sto1, stronger effect = lower value 0.994 | S. cerevisiae deletion strains, locus YMR129W, stronger effect = lower value 1 | S. cerevisiae deletion strains, locus YMR205C, strain PFK2, stronger effect = lower value 0.994 | S. cerevisiae deletion strains, locus YMR223W, strain ubp8, stronger effect = lower value 0.953 | S. cerevisiae deletion strains, locus YMR231W, strain pep5, stronger effect = lower value 0.999 | S. cerevisiae deletion strains, locus YMR263W, strain SAP30, stronger effect = lower value 0.997 | S. cerevisiae deletion strains, locus YMR307W, strain GAS1, stronger effect = lower value 0.95 | S. cerevisiae deletion strains, locus YNL067W, strain RPL9B, stronger effect = lower value 1 | S. cerevisiae deletion strains, locus YNL071W, strain lat1, stronger effect = lower value 1.02 | S. cerevisiae deletion strains, locus YNL183C, strain NPR1, stronger effect = lower value 0.963 | S. cerevisiae deletion strains, locus YNL209W, strain ssb2, stronger effect = lower value 0.991 | S. cerevisiae deletion strains, locus YNL233W, strain BNI4, stronger effect = lower value 0.987 | S. cerevisiae deletion strains, locus YNL248C, strain rpa49, stronger effect = lower value 0.995 | S. cerevisiae deletion strains, locus YNL250W, strain rad50, stronger effect = lower value 0.967 | S. cerevisiae deletion strains, locus YNL271C, strain bni1, stronger effect = lower value 0.964 | S. cerevisiae deletion strains, locus YNL298W, strain CLA4, stronger effect = lower value 0.966 | S. cerevisiae deletion strains, locus YNL307C, strain MCK1, stronger effect = lower value 0.979 | S. cerevisiae deletion strains, locus YNL322C, strain KRE1 (second series), stronger effect = lower value 0.991 | S. cerevisiae deletion strains, locus YNR049C, strain mso1, stronger effect = lower value 1 | S. cerevisiae deletion strains, locus YNR052C, strain pop2, stronger effect = lower value 0.963 | S. cerevisiae deletion strains, locus YOL006C, strain TOP1, stronger effect = lower value 0.878 | S. cerevisiae deletion strains, locus YOL012C, strain htz1 1.03 | S. cerevisiae deletion strains, locus YOL147C, strain pex11, stronger effect = lower value 0.983 | S. cerevisiae deletion strains, locus YOR001W, strain rrp6, stronger effect = lower value 1.02 | S. cerevisiae deletion strains, locus YOR061W, strain CKA2, stronger effect = lower value 0.996 | S. cerevisiae deletion strains, locus YOR069W, strain VPS5, stronger effect = lower value 0.99 | S. cerevisiae deletion strains, locus YOR070C, strain gyp1, stronger effect = lower value 1 | S. cerevisiae deletion strains, locus YOR080W, strain dia2, stronger effect = lower value 1.01 | S. cerevisiae deletion strains, locus YOR083W, strain WHI5, stronger effect = lower value 0.981 | S. cerevisiae deletion strains, locus YOR106W, strain vam3, stronger effect = lower value 0.976 | S. cerevisiae deletion strains, locus YOR136W, strain idh2, stronger effect = lower value 0.991 | S. cerevisiae deletion strains, locus YOR144C, strain elg1, stronger effect = lower value 0.984 | S. cerevisiae deletion strains, locus YOR184W, strain ser1, stronger effect = lower value 0.977 | S. cerevisiae deletion strains, locus YOR231W, strain MKK1, stronger effect = lower value 1.01 | S. cerevisiae deletion strains, locus YOR265W, strain rbl2, stronger effect = lower value 1 | S. cerevisiae deletion strains, locus YOR270C, strain vph1, stronger effect = lower value 1.02 | S. cerevisiae deletion strains, locus YOR290C, strain snf2, stronger effect = lower value 0.958 | S. cerevisiae deletion strains, locus YOR316C, strain cot1, stronger effect = lower value 0.986 | S. cerevisiae deletion strains, locus YPL051W, strain arl3, stronger effect = lower value 0.976 | S. cerevisiae deletion strains, locus YPL078C, strain atp4, stronger effect = lower value 0.989 | S. cerevisiae deletion strains, locus YPL106C, strain sse1, stronger effect = lower value 0.959 | S. cerevisiae deletion strains, locus YPL240C, strain hsp82, stronger effect = lower value 1.01 | S. cerevisiae deletion strains, locus YPL241C, strain CIN2, stronger effect = lower value 1 | S. cerevisiae deletion strains, locus YPL256C, strain CLN2, stronger effect = lower value 0.992 | S. cerevisiae deletion strains, locus YPR119W, strain clb2, stronger effect = lower value 0.982 | S. cerevisiae deletion strains, locus YPR141C, strain kar3, stronger effect = lower value 0.975 | S. cerevisiae deletion strains, locus YPR163C, strain tif3, stronger effect = lower value 0.986 | S. cerevisiae deletion strains, locus YPR167C, strain met16, stronger effect = lower value 0.993 | S. cerevisiae deletion strains, strain wtn01, stronger effect = lower value 0.971 | S. cerevisiae strains, strain wild type, stronger effect = lower value 1.01
